Hit rate of the full screen: of about 320,000 compounds, about 7,600 (2.4%) were called active. A call without a number means that no potency is given here. Not shown: some 3% with an inconclusive outcome. The full list was thinned out, with actives kept by preference. Values without a mark were called inactive. Calls come from the whole dose curve; as a rule, active = well fitted activation curve with a large enough effect; inconclusive = small, poorly fitted or top-dose-only effect; inactive = no such curve, though single readings can be large or run the other way.

The record followed here is PubChem BioAssay AID485313 (National Center for Advancing Translational Sciences (NCATS), 2010).
Potency is the fitted concentration of half-maximal effect.

The assay is described as follows: qHTS Assay for NPC1 Promoter Activators. Note: nearly all actives have a fitted effect of over 60% in size. To be noted: Huh7 NPC1 promoter luciferase reporter, 24 h; series mostly up to 9.22 µM. An outline of the steps:
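Luciferase expression driven by the NPC1 promoter was measured in stably transfected Huh7 cells after a 24 h compound incubation, using a luciferase reagent and a luminescence read.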
On the technique in general: qHTS replaces the single test concentration by a dilution series.
`CCCN(CC1CC1)C(=S)NC(=O)c1ccccc1Br`: the Potency entry was “inactive”.

`CO[C@H]1[C@@H]2C=CO[C@@H](O[C@H]3O[C@@H](CO)[C@H](O)[C@@H](O)[C@@H]3O)[C@@H]2[C@@]2(CO)O[C@@H]12`: the Potency result was “inactive”.

As for `Cc1cccc(NS(=O)(=O)c2cccc(C(=O)NNC(=O)c3ccccc3O)c2)c1`, the Potency result is “inactive”.

Turning to `CCN(C(=O)CSc1ncnc2sccc12)c1c(N)n(Cc2ccccc2)c(=O)[nH]c1=O`, the Potency entry is “inactive”.

Consider `C/C(=N\NC(=O)c1ccc(NS(=O)(=O)c2cccs2)cc1)c1ccc2ccccc2c1`, for which the Potency result is “inactive”.

For the molecule `O=[N+]([O-])c1ccc2oc(-c3cccc(O)c3)nc2c1`, the Potency result is “inactive”.

Consider `CC(=O)Nc1ccc(NC(=S)NC(=O)/C=C/c2ccccc2)cc1`, for which the Potency result is “inactive”.

`CCCc1c(C(=O)O)cnn1-c1ccc(Cl)cc1`: the Potency entry is “inactive”.

For the molecule `O=C(COC(=O)Cc1ccc(Br)cc1)Nc1ccc(N2CCOCC2)cc1`, the Potency entry is “inactive”.

On to `Cc1nn(C)cc1/C=N/NC(=O)c1sc2ccccc2c1Cl`, for which the Potency result was “inactive”.

As to `COc1cccc(NC(=O)COC(=O)/C=C/c2ccco2)c1`, the Potency entry is “inactive”.

In the case of `COc1ccc(C2=NOC(COC(=O)c3ccc4ccccc4n3)C2)cc1` (centres undefined), the Potency entry is “inactive”.

In the case of `Cc1ccc(Cc2nc(-c3cccc(C)c3)no2)cc1`, the Potency was 2820 nM (active).

Turning to `O=C(CN1C(=O)NC2(CCOc3ccccc32)C1=O)NCc1ccc(F)cc1` (centres undefined), the Potency entry was “inactive”.

As to `COc1cccc2cc(C(N)=O)/c(=N\NC(=O)c3ccccc3)oc12`, the Potency was 2820 nM (active).

On to `COc1ccc(-c2cn3ccsc3n2)cc1`, for which the Potency was 1580 nM (active).

Consider `Cc1cc([N+](=O)[O-])ccc1NC(=O)C1CCCO1` (centres undefined), for which the Potency result is “inactive”.

`N#CC(=C1CCCC1)c1nc(-c2ccc(Cl)cc2)cs1`: the Potency was 2510 nM (active).

For `NS(=O)(=O)c1ccc(CNC(=O)c2cccc(S(=O)(=O)N3CCc4ccccc43)c2)cc1`, the Potency entry is “inactive”.

Take `C/C(=N\Nc1nc2ccccc2[nH]1)c1cccs1`: the Potency is 2000 nM (active).

Consider `COc1ccc(/C=N/Nc2cc(N3CCOCC3)nc(C)n2)c(OC)c1`, for which the Potency result is “inactive”.

Regarding `CCOc1ccc2nc(N(CCN(C)C)C(=O)c3ccc4ccccc4c3)sc2c1`, the Potency result is “inactive”.

Turning to `N#Cc1c(NC(=O)C2CC(Cl)=CCC2C(=O)O)sc2c1CCCCC2` (centres undefined), the Potency result was “inactive”.

For `O=C(NC1CCCCCC1)C1CCN(C(=O)c2ccc(Cl)cc2)CC1`, the Potency entry was “inactive”.

Regarding `O=C(O)c1ccc2c(c1)C(=O)N(c1ccc(/C=C/C(=O)c3ccccc3)cc1)C2=O`, the Potency entry was “inactive”.

Consider `CCOC(=O)c1cc(C(C)C)sc1NC(=O)COC(=O)c1nccnc1N`, for which the Potency result is “inactive”.

In the case of `CC(=O)Nc1ccc(/C=C/C(=O)c2ccccc2)cc1`, the Potency was 2510 nM (active).

For the molecule `CC1CC2C3CCC4=CC(=O)C=C[C@]4(C)[C@@]3(F)[C@@H](O)C[C@]2(C)[C@@]1(O)C(=O)CO` (some centres undefined), the Potency entry was “inactive”.

`COc1ccc(NC(=O)Nc2ccc3nsnc3c2)cc1`: the Potency is 1780 nM (active).

`CCCN(CC(=O)NC(=O)NC1CCCCC1)CC(=O)Nc1cc(Cl)ccc1Cl`: the Potency result is “inactive”.

In the case of `Cc1nc(/N=C(\N)NC(=O)NC2CCCCC2)nc2ccccc12`, the Potency entry is “inactive”.

Take `Cc1ccc(Nc2ncnc3c2cnn3C)c(C)c1`: the Potency entry is “inactive”.

Regarding `O=C(c1cc2ccccc2o1)N1CCN(S(=O)(=O)c2ccc(Cl)s2)CC1`, the Potency entry was “inactive”.

For the molecule `Cc1cccc(-c2nc(Nc3ccc(O)cc3)c3ccccc3n2)c1`, the Potency result is “inactive”.

As to `Cc1cccc(NC(=O)Nc2ccc(OCc3ccccc3)cc2)n1`, the Potency entry was “inactive”.

In the case of `O=C(/C=C/c1cnc2ccccc2n1)NC1CCCCCC1`, the Potency was 3550 nM (active).

As for `O=C(C1CCC1)N1CCN(S(=O)(=O)c2ccc([N+](=O)[O-])cc2)CC1`, the Potency entry is “inactive”.

As to `Cn1nc(-c2ccccc2)c2cc([N+](=O)[O-])ccc21`, the Potency result is “inactive”.

Regarding `COc1ccc(NS(=O)(=O)c2cccc(C(=O)NCCc3ccc(S(N)(=O)=O)cc3)c2)cc1`, the Potency result is “inactive”.

With `CCCC(=O)N(CCN1CCOCC1)c1nc2ccc(OCC)cc2s1`, the Potency result is “inactive”.

Turning to `O=C(NC1CCCCCC1)c1cccnc1Sc1ccc(Cl)cc1`, the Potency result was “inactive”.

For `Cc1cc(C)c2nc(NC(=O)C3CCCO3)sc2c1` (centres undefined), the Potency is 3980 nM (active).

Regarding `O=C(Nc1ccc(Cl)cc1)c1ccsn1`, the Potency is 3160 nM (active).

Turning to `Cc1ccc(CSc2ccc(S(=O)(=O)N3CCCCC3)cn2)cc1`, the Potency result was “inactive”.

On to `COc1ccc(C(=O)CSc2nc(C)cc(C)n2)cc1[N+](=O)[O-]`, for which the Potency entry was “inactive”.

On to `COC(=O)c1ccc(NCC(=O)c2ccccc2)cc1`, for which the Potency is 2510 nM (active).

Regarding `CCOC(=O)C1CCN(C(=O)c2cccc(S(=O)(=O)N(CC)c3ccccc3)c2)CC1`, the Potency result was “inactive”.

For the molecule `CCOCCc1nn2c(=O)cc(CSCC(=O)Nc3cccc(C)c3C)nc2s1`, the Potency result was “inactive”.

Take `COc1cccc(-c2cc(C(=O)N3CCN(c4ccccc4OC)CC3)no2)c1`: the Potency entry was “inactive”.

With `CCC(C)N(C(=O)CSc1ncnc2c1cnn2-c1ccccc1)C1CCS(=O)(=O)C1` (centres undefined), the Potency entry is “inactive”.

With `Nc1ccn(CC(=O)N2CCN(c3ccccn3)CC2)c(=O)n1`, the Potency result was “inactive”.

On to `Cc1ccc(S(=O)(=O)N2CCCCC2)cc1NC(=O)[C@@H]1CCCN1C(=O)c1cccs1`, for which the Potency result is “inactive”.

Regarding `O=C(NC1CCCCC1)c1ccc(-c2ccc(Cl)cc2)o1`, the Potency is 3160 nM (active).

As for `O=C(Nc1cccc(-c2nc3ncccc3o2)c1)c1ccco1`, the Potency result was “inactive”.

As to `CCOC(=O)c1c(CNCc2ccccc2F)c2sc(C)cc2n1C`, the Potency result was “inactive”.

On to `CC(OC(=O)/C=C/c1ccccc1)C(=O)Nc1ccc(C(N)=O)cc1` (centres undefined), for which the Potency result was “inactive”.

With `C/C(=N\Nc1nc(Nc2ccccc2)nc(N2CCOCC2)n1)c1cccs1`, the Potency entry is “inactive”.

Take `O=C(/C=C/c1ccco1)NC(=S)Nc1ccccc1Br`: the Potency entry is “inactive”.

As for `CC(=O)CCC(=O)c1ccc2ccccc2c1`, the Potency entry is “inactive”.

In the case of `CC1CCCC(C)N1C(=O)COC(=O)COc1ccccc1C#N` (centres undefined), the Potency result is “inactive”.

As to `COc1ccc(CNC(=O)COc2ccccc2C(=O)c2cnn(-c3ccccc3)c2)cc1OC`, the Potency result is “inactive”.

Regarding `c1ccc2[nH]c(-c3nc4ccccc4[nH]3)nc2c1`, the Potency is 1260 nM (active).

Consider `COc1ccc(NC(=O)c2ccc(OC)cc2)cc1`, for which the Potency is 1780 nM (active).

In the case of `O=C(Nc1ccc(C(=O)N2CCCCC2)cc1)c1cccc([N+](=O)[O-])c1`, the Potency result was “inactive”.

For the molecule `COCCNc1nnc(SCC(=O)NNC(=O)c2ccco2)s1`, the Potency entry was “inactive”.

As to `Cc1nonc1C1CCCN1C(=O)c1cc(COc2cccc(C(F)(F)F)c2)on1` (centres undefined), the Potency result was “inactive”.

`CC(NC(=O)c1cccc(S(=O)(=O)N2CCc3ccccc3C2)c1)c1ccco1` (centres undefined): the Potency entry was “inactive”.

In the case of `N#Cc1nc(Cc2cccc3ccccc23)oc1NCc1ccc2c(c1)OCO2`, the Potency result is “inactive”.

Take `O=C(COC(=O)c1ccc2c(c1)OCCO2)NCc1ccccc1`: the Potency entry was “inactive”.

Take `COC(=O)c1ccc(COC(=O)CNC(=O)c2cccc(OC)c2)o1`: the Potency result is “inactive”.

For the molecule `Cc1ccc(OCC(=O)Nc2ccc(-c3nc4ncccc4o3)cc2)cc1`, the Potency entry is “inactive”.

Turning to `Cc1cc(C)cc(NC(=O)C(OC(=O)c2ccc(O)cc2)c2ccccc2)c1` (centres undefined), the Potency entry is “inactive”.

`CCCCNC(=O)Cn1nc(C)c(S(=O)(=O)N2CCOCC2)c1C`: the Potency entry is “inactive”.

Take `Cc1c(NS(=O)(=O)c2cc(C(=O)NCCc3ccc(F)cc3)cc(Cl)c2Cl)c(=O)n(-c2ccccc2)n1C`: the Potency entry was “inactive”.

For the molecule `COc1ccc(Oc2c(Cl)cnn(-c3ccccc3)c2=O)cc1`, the Potency result is “inactive”.

In the case of `Cc1cc(C(=O)Nc2ccc(C)c(S(=O)(=O)N3CCOCC3)c2)c2ccccc2n1`, the Potency entry is “inactive”.

Consider `Cc1ccc(C(=O)OCc2nc(N)nc(Nc3ccccc3C)n2)cc1`, for which the Potency result was “inactive”.

For the molecule `COc1ccc([C@H]2CC(=O)C=C(c3ccc(OC(F)(F)F)cc3)C2)cc1OC`, the Potency result is “inactive”.

On to `O=C(O)c1cccc(N=NN2CCCCCC2)c1`, for which the Potency was 100 nM (active).

For `CCCCc1ccc(NC(=O)CN2C(=O)NC(Cc3ccccc3)C2=O)cc1` (centres undefined), the Potency result was “inactive”.

With `CC(C)Cc1cc(C(=O)NCCc2ccccc2)no1`, the Potency was 2820 nM (active).

Regarding `Cc1ccc(C)c(NC(=O)C(c2ccccc2)N2CCN(CC(=O)NC3CC3)CC2)c1` (centres undefined), the Potency entry is “inactive”.

Consider `CCN(CC)CCCNC(=O)COc1ccc2oc3c(c2c1)CCCC3`, for which the Potency result was “inactive”.

Take `O=C(Nc1nnc(C2CC2)s1)c1ccccn1`: the Potency was 1120 nM (active).

As for `COc1ccc2oc(=O)c(C(=O)N3CCCc4ccccc43)cc2c1`, the Potency result was “inactive”.

As to `CCC(C)NC(=O)c1ccc(NC(=O)CC2SC(N3CCCCC3)=NC2=O)cc1` (centres undefined), the Potency entry was “inactive”.

For the molecule `O=C(CSc1nnc(Nc2ccccc2)s1)Nc1cccnc1Cl`, the Potency entry is “inactive”.

Turning to `COc1ccc(-c2noc(COc3ccc(Cl)c(C)c3)n2)cc1`, the Potency result was “inactive”.

`CC(=O)c1sc(N/N=C\c2ccc(C)cc2)nc1C`: the Potency was 3550 nM (active).

In the case of `O=C(CNS(=O)(=O)c1ccc2c(c1)OCCCO2)N1CCN(c2ccc(F)cc2)CC1`, the Potency result was “inactive”.

`CCc1ccc(CN(C)C(C)C(=O)Nc2ccc(S(=O)(=O)N3CCCC3)cc2)cc1` (centres undefined): the Potency result is “inactive”.

For the molecule `O=C(CCNC(=O)c1ccc(Cl)cc1)NC1CCCc2ccccc21` (centres undefined), the Potency entry was “inactive”.

Consider `O=C(CSC(=S)N1CCOCC1)c1cc(Br)cc(Br)c1O`, for which the Potency result was “inactive”.

With `O=C(CSc1nnc(-c2ccco2)n1-c1ccccc1)NCCc1ccccc1`, the Potency result was “inactive”.

With `CCOc1ccc(-n2c(SCC(N)=O)nnc2-c2ccco2)cc1`, the Potency entry was “inactive”.

With `O=C(COC(=O)c1ccc2ncsc2c1)Nc1ccc(Cl)cc1`, the activation was 1.42% [at 1.84 µM].

On to `O=C(Nc1ccc2c(c1)OCCO2)c1cnccn1`, for which the Potency was 2820 nM (active).

As to `OC(c1nc2ccccc2[nH]1)C(O)C(O)C(O)c1nc2ccccc2[nH]1` (centres undefined), the Potency result was “inactive”.

As for `NS(=O)(=O)c1ccc2nc(NC(=O)CS(=O)(=O)c3ccc(F)cc3)sc2c1`, the Potency entry is “inactive”.

For `Cc1ccc(S(=O)(=O)N(C)C)cc1NC(=O)c1ccc(-n2cncn2)c([N+](=O)[O-])c1`, the Potency result was “inactive”.

Turning to `CCc1cc(C(N)=O)c(NC(=O)c2ccc(OC)cc2)s1`, the Potency entry was “inactive”.

As to `Cc1c(NC(=O)CSc2nnc(-c3cccnc3)n2N)c(=O)n(-c2ccccc2)n1C`, the Potency entry is “inactive”.

Take `COc1ccc2c(c1OC)C(=O)c1ccccc1C2=O`: the Potency is 2820 nM (active).

As for `O=C(COC(=O)c1ccc(N2CCCC2=O)cc1)c1ccc(OC(F)F)cc1`, the Potency result was “inactive”.

With `O=C(c1ccc(F)cc1)n1c(=S)nc2ccccn21`, the Potency was 355 nM (active).

Consider `Cn1c(SCC(=O)Nc2ccc(N3CCOCC3)cc2)nnc1C(F)(F)F`, for which the Potency result was “inactive”.

On to `COc1ccc(NC(=O)CN(C)C(=O)c2cc(C3CC3)nn2-c2ccccc2)cc1`, for which the Potency result is “inactive”.

On to `C=C1CCC(N(O)c2cc(C)on2)C(=C)CCC2C1CC2(C)C` (centres undefined), for which the Potency entry was “inactive”.

Turning to `Cc1ccc(C)c(C(C)NC(=O)C2CCCO2)c1` (centres undefined), the Potency result is “inactive”.
